High-throughput results from PubChem BioAssay.
Compounds with a hit are over-represented: about 3.1% of the library has one in this group of screens.
VDR inhibitor = Inhibitors of the vitamin D receptor (VDR): qHTS; 400,000 compounds, 0.93% hits; VDR-SRC2-3 peptide fluorescence polarization, 2 h; Vitamin D3 receptor (Homo sapiens), P11473; Potency, µM, most hits filed as inhibitors
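VDR–SRC2-3 interaction, FP format. Cmpds 23 nl via pintool, brief spin, 2 h ambient incubation.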
GCN5L2 inh-1 = qHTS Assay for Inhibitors of GCN5L2. GCN5L2 HAT assay, ThioGlo1 CoA-SH fluorescence. 390,000 compounds, 0.21% hits. Potency, µM (series often up to 58.9 µM), usual class: inhibitors
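qHTS, 1536-well. 20nM enzyme, pH 7.5 HEPES/EDTA/Tween-20 buffer; 15 min compound preinc., RT. Start: 75uM H3(1-25), 70uM AcCoA, 50uM ThioGlo1. Read Ex340/Em540 at t=0 (autofluorescence flag) and t=20 min.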
PI4K2A block = qHTS for small molecular inhibitors of PI4K2A; Phosphatidylinositol 4-kinase type 2-alpha (Homo sapiens), Q9BTU6; purified PI4K2A, ADP-Glo luminescence, 1 h; active compounds read low; activity change, negative = inhibition, % at 76.9 µM; 420,000 compounds, 0.13% hits; AID 1346378, 2018; in the data active means activity change below about -50%; inconclusive means mostly about -30% to -49%
Target sequence (Q9BTU6 whole entry, looked up): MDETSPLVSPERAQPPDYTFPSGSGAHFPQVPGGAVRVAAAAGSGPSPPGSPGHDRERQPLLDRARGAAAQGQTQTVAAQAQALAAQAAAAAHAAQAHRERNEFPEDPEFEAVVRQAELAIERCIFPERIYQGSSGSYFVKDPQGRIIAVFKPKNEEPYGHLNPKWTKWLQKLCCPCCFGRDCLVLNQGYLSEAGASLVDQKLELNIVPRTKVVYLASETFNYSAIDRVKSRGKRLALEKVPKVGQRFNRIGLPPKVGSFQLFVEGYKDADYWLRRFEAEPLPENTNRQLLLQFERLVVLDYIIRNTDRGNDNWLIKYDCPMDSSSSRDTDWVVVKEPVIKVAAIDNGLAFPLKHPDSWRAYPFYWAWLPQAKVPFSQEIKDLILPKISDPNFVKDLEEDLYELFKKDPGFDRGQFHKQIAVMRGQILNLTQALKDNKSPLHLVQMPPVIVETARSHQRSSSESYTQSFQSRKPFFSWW
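PI4K2A activity was measured by ADP-Glo luminescence: enzyme (4 ug/mL stock) and phosphatidylinositol (1.2 mM stock) in Tris pH 7.5/MgCl2/EGTA/Triton X-100 buffer were reacted with ATP (300 microM stock) for one hour at ambient temperature.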
GLS inh = qHTS for Inhibitors of Glutaminase (GLS); GLS enzymatic activity, qHTS titration; 410,000 compounds, 0.21% hits; Glutaminase kidney isoform, mitochondrial (Homo sapiens), O94925; Potency, µM (titrated, usually from 45.5 µM), hits mostly inhibitors
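Assay buffer: 45 mM KH2PO4 pH 8.2, 0.02% Tween-20. hKGA acts on L-glutamine (1 mM solution added); product glutamate is reported by an oxidase/peroxidase Amplex Red coupling, with fluorescence taken at baseline and 30 min.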
PLK1 PBD block = qHTS for Inhibitors of PLK1-PDB (polo-like kinase 1 - polo-box domain): Primary Screen; Serine/threonine-protein kinase PLK1 (Homo sapiens), P53350; AID 720504, 2013; Plk1 PBD binding of FITC phosphopeptide, fluorescence polarization; Potency, µM, usual class: inhibitors; 360,000 compounds, 2.8% hits; further: series mostly up to about 57 µM; nearly all actives have a fitted effect of over 65% in size
GCN5L2 inh-2 = qHTS Assay for Inhibitors of GCN5L2: Hit confirmation. shares compounds with GCN5L2 inh-1. Potency, µM, most hits filed as inhibitors. 140 compounds, 70% hits. GCN5L2 HAT, ThioGlo1 CoA fluorescence, 20 min. AID 588347, 2011
Hits are given with their value; n = inactive; u = inconclusive; x = no result given; [ ] = dose if it differs, or a comment. Unless noted, the call rests on the fitted dose curve; in most records, active means well fitted curve in the direction sought with a large enough effect; inconclusive means small, poorly fitted or top-dose-only effect, or another doubt; inactive means no such curve, though single readings can be large; an effect the other way counts as inactive or inconclusive.

SMILES	VDR inhibitor	GCN5L2 inh-1	PI4K2A block	GLS inh	PLK1 PBD block	others
[Hg+][c]1ccccc1	12.6µM	0.447µM	x	12.6µM	x
CC1(C)CC(=O)C(C2(O)C(=O)NC(=O)NC2=O)=C(O)C1	44.7µM	n	n	n	n
NC1=N[C@H](O)[C@H]2C3O[C@]4(O)O[C@H](C(O)[C@@]2(N1)[C@@H]4O)C3(O)CO (some centres undefined)	n	n	x	x	x
CN1[C@H](CC(=O)c2ccccc2)CCC[C@H]1C[C@H](O)c1ccccc1	n	n	x	x	x
Cc1ccc(C)c(N2CCN(c3ncnc4onc(C)c34)CC2)c1	n	n	n	n	x
COc1ccc2c(c[n+](C)c3c4cc5c(cc4ccc23)OCO5)c1OC	28.2µM	u	n	x	x
CC1Oc2cc3c(-c4c(O)cc(O)c5c(O)c6c(cc45)OC(C)C(C)C6=O)c(O)cc(O)c3c(O)c2C(=O)C1C (centres undefined)	79.4µM	25.1µM	n	7.94µM	26.7µM
CN(Cc1ccccc1)C(=O)c1ccc(NC(=O)C2CCN(C(=O)OC(C)(C)C)CC2)cc1	n	n	n	n	29.9µM
Cc1ncc(CN2CCCC(C(=O)c3cccc(OC(C)C)c3)C2)s1 (centres undefined)	n	20µM	n	n	n
O=C1CN2CCOC2(c2ccccc2Cl)c2cc(Cl)ccc2N1 (centres undefined)	x	x	n	x	x
Oc1ccc2c3c1OC1C(O)C=CC4[C@@H](C2)NCC[C@]314 (some centres undefined)	x	x	x	n	x
O=C(O)c1cn(Cc2ccccc2)nc1-c1ccccc1	n	n	n	n	n
CC(C)c1ccc(N2C(=O)NC(=O)/C(=C/c3cnc(-c4ccccc4)nc3)C2=O)cc1	35.5µM	n	n	n	11.9µM
CCN(CC)C(=O)Cn1cc(/C=C2\C(=O)NC(=O)N(c3ccccc3F)C2=O)c2ccccc21	79.4µM	n	n	n	4.74µM
C[C@]12C=CC(=O)C=C1CC[C@@H]1C2=CC[C@]2(C)[C@@H](C(=O)CN3CCN(c4cc(N5CCCC5)nc(N5CCCC5)n4)CC3)CC[C@@H]12	2.82µM	n	n	n	n
CN(Cc1ccccc1)C(=O)CN1CCCC1=O	n	n	n	n	n
Cc1cccc(C(=O)NC(Oc2ccccc2)C(Cl)(Cl)Cl)c1 (centres undefined)	u	n	n	n	15µM
O=C(O)Cn1cc(/C=C2\C(=O)NC(=O)N(c3ccc(Cl)cc3)C2=O)c2ccccc21	u	n	n	n	15µM
Cc1ccc(S(=O)(=O)Oc2ccccc2C=C2C(=O)N(C)C(=O)N(C)C2=O)cc1	u	n	n	n	6.7µM
Oc1c(Br)c(Br)c(Br)c(Br)c1Br	u	31.6µM	n	n	26.7µM	GCN5L2 inh-2=14.5
CSc1ncc(/C=C2/C(=O)NC(=O)N(c3ccc(C(C)C)cc3)C2=O)cn1	u	n	n	n	15µM
CCOC(=O)N(C)C(=O)CSP(=S)(OCC)OCC	50.1µM	n	x	x	x
CN1CC[C@@]2(CCCN(C(=O)c3csnn3)C2)C1	44.7µM	n	x	x	x
CCN1C(=O)/C(=C\c2ccc([N+](=O)[O-])s2)C(=O)NC1=S	x	8.91µM	x	x	x
COc1cc2c(c(OC)c1OC)-c1ccc(OC)c(=O)cc1[C@@H](NC=O)CC2	n	u	x	x	x
SMILES	VDR inhibitor	GCN5L2 inh-1	PI4K2A block	GLS inh	PLK1 PBD block	others
CCc1ccc(N2C(=O)NC(=O)/C(=C\c3cccn3CCOc3ccc(C(C)C)cc3)C2=O)cc1	u	n	n	n	n
COC(=O)COc1ccc(C[C@@H](C)NC[C@H](O)c2cccc(Cl)c2)cc1	n	n	x	x	x
COC(=O)CSc1n[nH]c(=S)s1	n	n	n	n	18.9µM
CC(=O)OC1CC(OC2C(O)CC(OC3C(O)CC(O[C@H]4CC[C@]5(C)C6CC[C@]7(C)[C@@H](C8=CC(=O)OC8)[C@@H](O)C[C@]7(O)[C@@H]6CC[C@@H]5C4)OC3C)OC2C)OC(C)C1OC1OC(CO)C(O)C(O)C1O (some centres undefined)	x	x	x	n	x
CC[C@@H]1CN2CCc3cc(OC)c(OC)cc3[C@@H]2C[C@@H]1C[C@H]1NCCc2cc(OC)c(OC)cc21	n	n[0.501 µM]	x	x	x
COC(=O)C1=CO[C@@H](C)[C@@H]2CN3CCc4c([nH]c5cc(OC)ccc45)[C@@H]3C[C@H]12	79.4µM	x	x	x	x
O=C1Nc2ccccc2C1Cc1nc2ccccc2c(=O)n1-c1ccccc1 (centres undefined)	u	n	n	n	21.2µM
COc1c(C)cc(C(=O)C2CCCN(Cc3cnc(C)s3)C2)cc1C (centres undefined)	n	n	n	n	n
CC/C=C\C[C@@H](/C=C/C=C\C/C=C\C/C=C\CCCC(=O)O)OO	n	x	x	x	x
CCOP(=O)(OCC)C(Cc1ccccc1)NC(C)=O (centres undefined)	n	n	n	n	n
CC(=O)N1CCN(c2ccc([N+](=O)[O-])cc2C=C2C(=O)NC(=O)NC2=O)CC1	n	n	n	n	u
COC(=O)[C@]1(C)CC[C@@]2(C)CC[C@@]3(C)C4=CC=C5C(=CC(=O)C(O)=C5C)[C@@]4(C)CC[C@@]3(C)C2C1 (some centres undefined)	3.16µM	n	x	x	x
COc1cc2c(ccc3c4cc(OC)c(OC)cc4c[n+](C)c23)cc1O	n	x	n	n	n
O=c1[nH]cnc2[nH]cc(CN3CCCCC3)c12	x	x	x	n	x
CN1C(=O)C(=Cc2ccc(Sc3ccccc3)o2)C(=O)N(C)C1=S	n	x	n	n	2.67µM
NC1CCCC[C@@H]1N (some centres undefined)	n	n	x	x	x
CN1C(=O)C(=Cc2ccc(Sc3ccccc3)o2)C(=O)N(C)C1=O	u	n	n	4.47µM	u
O=C(NC1CCCCC1)c1cn(CCN2CCOCC2)c2cc(Cl)ccc2c1=O	n	n	x	x	x
COC(=O)[C@H]1[C@H]2C[C@@H]3c4[nH]c5cc(OC)ccc5c4CCN3C[C@H]2C[C@@H](OC(=O)/C=C/c2cc(OC)c(OC)c(OC)c2)[C@@H]1OC	n	n	n	n	n
CCOP(=S)(OCC)SCC(=O)NC(C(=O)O)C(C)C (centres undefined)	n	n	n	u	n
CC(=O)O[C@H]1C[C@H](O[C@H]2[C@@H](O)CC(O[C@H]3[C@@H](O)C[C@H](O[C@H]4CC[C@@]5(C)[C@H](CC[C@@H]6[C@@H]5CC[C@]5(C)[C@@H](C7=CC(=O)OC7)CC[C@]65O)C4)O[C@@H]3C)O[C@@H]2C)O[C@H](C)[C@H]1O[C@@H]1O[C@H](CO)[C@@H](O)[C@H](O)[C@H]1O (some centres undefined)	n	n	x	n	x
CC(C)(c1ccc(OCC2CO2)cc1)c1ccc(OCC2CO2)cc1 (centres undefined)	u	n	x	x	x
